Peg3 prom inh: Peg3 promoter-driven luciferase inhibitors, primary screen, cell-based, HeLa, luciferase luminescence; HeLa PEG-Prom luciferase reporter, overnight; inhibition, % at 20 µM; hit rate 1.7% among 360,000;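 active = inhibition of at least 50% at 20 µM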
EBV LMP1 NFkB: EBV LMP1-driven NF-kappaB luciferase reporter inhibitors, primary screen, cell-based, luminescence, single point. inhibition, % at 12.5 µM. AID 504558, 2011. hit rate 0.69% among 350,000. LMP1-induced NF-kappaB luciferase reporter cells; in the data active = inhibition above about 41%
Shn3 inh set2: reduction of Shn3 3'UTR firefly luciferase signal, primary screen, Schnurri-3 inhibitor project, cell-based, Clone20 osteoblasts, set 2; Clone20 osteoblast Shn3 3'UTR firefly luciferase, 24 h; inhibition, % at 12.5 µM; hit rate 0.52% among 360,000;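 active = mean inhibition of at least 75% with every replicate also reaching 75%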
CF NFkB inh: inhibitors of PAF-induced NF-kB signaling, primary screen, cell-based, GFP fluorescence, uHTS | KKLEB NF-kB-GFP reporter, GFP fluorescence overnight | AID 588850, 2011 | hit rate 0.86% among 360,000 | inhibition, % at 5 µM;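 active = at least 50% inhibition at 5 µM, scaled per plate between neutral and stimulator controls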;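 note: PAF is a Pseudomonas aeruginosa culture filtrate used as stimulus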
KKLEB cytotox: cytotoxicity in KKLEB CF airway cells, primary screen, cytotoxicity control for CF NF-kB inhibitor project, cell-based, uHTS, fluorescence assay plates | KKLEB CF airway cells viability, ATPlite luminescence, overnight; hits give low values; cells stimulated with P. aeruginosa culture filtrate | activity change (cytotoxicity), % at 5 µM | hit rate 0.36% among 360,000 | AID 602141, 2011;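 active = corrected activity change at or below -50% at 5 µM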
HIF-2a block: HIF-2a reporter inhibitors, primary screen, luminescence, 786-0 RCC cells; inhibition, % at 18.8 µM; 786-0 RCC cells HIF-2a reporter, luciferase luminescence, overnight; AID 624352, 2012; hit rate 0.72% among 360,000;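 active = inhibition of the luminescence signal of 40% or more relative to plate controls, in a single-dose primary screen at 18.75 µM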
Hits are given with their value; i = inactive; ? = inconclusive; nt = no result given. This is a sample that favours compounds with a hit; in the whole collection about 2.9% have one here.

SMILES	Peg3 prom inh	EBV LMP1 NFkB	Shn3 inh set2	CF NFkB inh	KKLEB cytotox	HIF-2a block
COc1ccc(S(=O)(=O)N2CCOCC2)cc1NC(=O)CN1C(=O)NC(C)(C2CC2)C1=O (centres undefined)	i	i	i	i	i	i
On1ccccc1=S	100.4	i	i	i	i	i
CC(=O)Nc1cccc(NC(=O)COc2ccc3c(c2)OCO3)c1	i	i	i	i	i	i
CC1CCCC(C)N1C(=O)COC(=O)CNC(=O)c1ccccc1F (centres undefined)	i	i	i	i	i	i
CCc1cccc(C)c1NC(=O)CSc1n[nH]c(N)n1	i	i	i	i	i	i
CCN(CC)CCNc1ccc(CO)c2oc3ccccc3c(=O)c12	i	i	i	i	i	40
O=C(Nc1cccc2ncccc12)C(c1ccccc1)c1ccccc1	i	i	i	i	i	i
COc1ccccc1NS(=O)(=O)c1ccc(NC(=O)N2CCCCC2)cc1	i	i	i	i	i	i
CC1CCCCN1S(=O)(=O)c1ccc(S(=O)(=O)N2CCN(c3ccccc3)CC2)cc1 (centres undefined)	58.8	i	i	i	i	i
Cc1onc(-c2ccccc2)c1C(=O)OCC(=O)Nc1ccccc1Cl	i	i	i	i	i	i
CCCCCCCCN1C(=O)[C@H](CC(=O)NCCCN2CCCC2=O)C[C@@]2(C(=O)OCC)CCCC=C12	nt	nt	nt	nt	nt	i
Cc1ccc(COc2ccc(/C=N/O)cc2)cc1	i	i	i	i	i	i
Cc1ccc(-c2cc(C(F)F)n3ncc(C(=O)Nc4c(C)nn(Cc5c(Cl)cccc5Cl)c4C)c3n2)cc1	i	i	i	76.9	-64.8	i
CCCn1c(NC(=O)c2ccccc2)nc2ccccc21	i	i	i	i	i	i
O=C(NCCOc1ccc(F)cc1)c1ccccc1SCc1ccccc1	60.3	i	i	i	i	i
COC1=C(OC)C(=O)C(Sc2ccc3ccccc3c2)=CC1=O	64	i	87	i	i	49
C[C@H]1CN([C@@H](C)CO)S(=O)(=O)c2ccc(C#Cc3ccccn3)cc2O[C@H]1CN(C)Cc1ccc(F)cc1	i	i	i	i	i	i
COc1cc(OC)cc(C(=O)O/N=C(\N)c2ccccn2)c1	i	nt	i	i	i	i
Cc1sc(NC(=S)NC(=O)CCc2ccccc2)c(C(N)=O)c1C	i	i	i	50	i	i
S=C1NC[C@H](c2ccccc2)N1CCCCC1CCCCC1	i	i	i	i	i	i
O=C(CSc1nc(C2CC2)nc2ccccc12)Nc1ccccc1	i	i	i	i	i	i
NNC(=O)c1ccc(N2CCc3ccccc32)c([N+](=O)[O-])c1	i	i	i	i	i	i
CCCCCOc1ccc(Br)cc1/C(C)=N/NC1=NCCN1	81	i	?	52	i	i
CCC(C)c1ccc(C(C)NC(=S)NCc2ccc(F)cc2)cc1 (centres undefined)	51	i	i	i	i	i
CC(=O)c1ccc(NC2=C(N3CCOCC3)C(=O)c3ccccc3C2=O)cc1	i	i	i	i	i	i
CCNc1nc(N)c(C(=O)c2ccc(Cl)s2)s1	i	i	i	55	i	i
O=C(NCCc1ccc(Cl)cc1)c1nnc(Cc2ccc(Cl)cc2)o1	i	i	i	i	i	i
O=C(CCCN1C(=O)/C(=C/c2ccccc2Cl)SC1=S)N1CCCC1	i	i	i	i	i	59.5
